# “And” between values parts separate entries of the source, which are not always exact repeats. Equal values may be shown once. Values without a mark were called inactive. Inconclusive results are not listed. A call without a number means that no potency is given here. The source made the active and inactive calls. Unless noted, the call rests on the fitted dose curve.
# Assays:
# [1] = Nuclear factor erythroid 2-related factor 2/antioxidant responsive element (Nrf2/ARE) small molecule agonists: luciferase reporter gene qHTS assay in human keratinocytes (AID 1919969); further: nearly all actives have a fitted effect of over 35% in size; further: potency means the concentration at half of the fitted maximal effect
# [2] = target: Gonadotropin-releasing hormone receptor (Homo sapiens) (UniProt P30968); experiment: Human gonadotropin-releasing hormone receptor (GnRHR) small molecule agonists, calcium flux assay in GnRHR-HEK293 cells (AID 1920063); further: nearly all actives have a fitted effect of over 35% in size; further: potency means the concentration at half of the fitted maximal effect
# Summary of the method: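 We seeded human GnRHR-expressing HEK293 cells for 18 hours, loaded them with calcium dye for an hour at 37 C, added test compounds, and recorded fluorescence intensity kinetically for three minutes.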
# [3] = target: KiSS-1 receptor (Homo sapiens) (UniProt Q969F8); experiment: Human kisspeptin (KISS1R) small molecule agonists, calcium flux assay in KISS1R-HEK293 cells (AID 1920064; active means well fitted activation curve with a large enough effect in the repeat runs; further: potency means the concentration at half of the fitted maximal effect)
# Summary of the method: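 Kinetic calcium assay, 1 s sampling over 3 min at Ex/Em 480/540, in HEK293 cells engineered with human KISS1R; compounds delivered in DMSO after 1 h dye loading.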
# [4] = G protein-coupled receptor (GPCR) small molecule agonists, calcium flux assay: HEK293 wild type cell line counter screen (AID 1920065); further: potency means the concentration at half of the fitted maximal effect
# Summary of the method: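 Calcium-sensitive dye, loaded 1 h at 37 C into cells cultured 18 h, reports compound-evoked calcium release as fluorescence (Ex/Em 480/540), measured over 3 min. Agonist mode; 15-point titrations, triplicate.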
# [5] = p53 small molecule agonists, cell-based qHTS assay with rat liver microsomes (AID 1963578)
# Summary of the method: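 p53RE-bla cells were exposed to compounds together with rat liver microsomes (0.5 mg/mL final) and NADPH (0.5 mg/mL final) for 16 h at 37 C, then read by LiveBLAzer beta-lactamase fluorescence after 2 h at room temperature.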
# [6] = p53 small molecule agonists, cell-based qHTS assay with human liver microsomes: qHTS cell viability counter screen (AID 1963579); further: nearly all actives have a fitted effect of over 45% in size; further: potency means the concentration at half of the fitted maximal effect
# Summary of the method: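 p53RE-bla cells (4,000/well) were pre-incubated 5 h at 37 C, then given compounds in DMSO plus human liver microsomes (0.5 mg/mL final) and NADPH (0.5 mg/mL final) for 16 h at 37 C. Viability was read by CellTiter-Glo luminescence.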
# [7] = p53 small molecule agonists, cell-based qHTS assay with rat liver microsomes: qHTS cell viability counter screen (AID 1963580); further: nearly all actives have a fitted effect of over 45% in size
# Summary of the method: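 Intracellular ATP, by CellTiter-Glo luminescence, defines viability. HCT-116 p53RE-bla cells, 4,000 per well, were compound-treated in the presence of rat liver microsomes and NADPH for 16 h at 37 C.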
# [8] = p53 small molecule agonists, cell-based qHTS assay (AID 1963582; active means well fitted activation curve with a large enough effect in the signal ratio in the repeat runs, not every such curve was filed as active; the % refers to the signal ratio)
# Summary of the method: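 In this cell-based concentration-response screen, a p53 response element drives beta-lactamase; cells received DMSO-borne compounds after 5 h culture and were incubated a further 16 h before FRET substrate development.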
# [9] = target: 5-hydroxytryptamine receptor 2A (Homo sapiens) (UniProt P28223); experiment: 5-hydroxytryptamine receptor 2A (HTR2A) small molecule antagonists, cell-based qHTS assay (AID 1963586); further: nearly all actives have a fitted effect of over 45% in size; further: potency means the concentration at half of the fitted maximal effect
# Summary of the method: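 Antagonist-mode intracellular calcium assay: DOI (4 nM) added after 5 min compound pre-incubation at room temperature to dye-loaded HTR2A-CHO cells. Fluorescence followed for 3 min, sampled every second.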
# [10] = target: 5-hydroxytryptamine receptor 2A (Homo sapiens) (UniProt P28223); experiment: 5-hydroxytryptamine receptor 2A (HTR2A) small molecule agonists, cell-based qHTS assay (AID 1963587); further: nearly all actives have a fitted effect of over 30% in size; further: potency means the concentration at half of the fitted maximal effect
# Summary of the method: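 Kinetic calcium-flux fluorescence (2 min, 1 sec intervals) after compound addition in agonist mode. HTR2A-CHO cells were cultured 18 h, then dye-loaded 1 h at 37 C.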
# [11] = target: Muscarinic acetylcholine receptor M1 (Homo sapiens) (UniProt P11229); experiment: Cholinergic receptor muscarinic 1 (CHRM1) small molecule antagonists, cell-based qHTS assay (AID 1963588); further: nearly all actives have a fitted effect of over 40% in size
# Summary of the method: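 CHRM1-CHO calcium-flux assay, antagonist mode. Cells were seeded 18 h, dye-loaded 1 h at 37 C and given compound for 5 min at RT, then acetylcholine was added at 50nM. FDSS fluorescence was read 3 min; 15 concentrations, three runs.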
# [12] = target: Muscarinic acetylcholine receptor M1 (Homo sapiens) (UniProt P11229); experiment: Cholinergic receptor muscarinic 1 (CHRM1) small molecule agonists, cell-based qHTS assay (AID 1963589); further: nearly all actives have a fitted effect of over 35% in size; further: potency means the concentration at half of the fitted maximal effect
# Summary of the method: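 Measures agonist-induced intracellular calcium rise. Stable human CHRM1 CHO line, 1 h dye load at 37 C, compounds from DMSO, kinetic fluorescence read.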
# [13] = target: Beta-2 adrenergic receptor (Homo sapiens) (UniProt P07550); experiment: Adrenergic beta2 receptor (ADRB2) small molecule antagonists, cell-based qHTS assay (AID 1963592); further: nearly all actives have a fitted effect of over 50% in size; further: potency means the concentration at half of the fitted maximal effect
# Summary of the method: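 Cells (CHO, stable ADRB2 overexpression) incubated 18-20hr at 37C; compounds added from DMSO; agonist mix (1nM isoproterenol, 100uM IBMX, 25uM Ro-20-1724) added; 0.5hr RT; d2-cAMP and anti-cAMP-cryptate added; 1hr RT; 665/615 nm read.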
# [14] = target: D(2) dopamine receptor (Homo sapiens) (UniProt P14416); experiment: Dopamine D2 receptor (DRD2) small molecule agonists, cell-based qHTS assay (AID 1963594); further: nearly all actives have a fitted effect of over 35% in size
# Summary of the method: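 cAMP accumulation in DRD2-HEK293 cells measured by HTRF after 1 h detection; compounds added 10 min before NKH477 (200nM […]) forskolin-analogue stimulation, 30 min at room temperature, with Ro20-1724 present at 0.1 mM final.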
# [15] = target: D(2) dopamine receptor (Homo sapiens) (UniProt P14416); experiment: Dopamine D2 receptor (DRD2) small molecule antagonists, cell-based qHTS assay (AID 1963595; active means well fitted inhibition curve with a large enough effect in the signal ratio in the repeat runs, with a control signal flat; the % refers to the signal ratio; further: potency means the concentration at half of the fitted maximal effect)
# Summary of the method: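 HTRF cAMP read-out at 665 and 620 nm emission (340 nm excitation). Antagonist mode: compounds were tested against 12 nM quinpirole in DRD2-HEK293 cells, with 200 nM NKH477 raising cAMP and 0.1 mM Ro20-1724 blocking its breakdown.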
# [16] = target: Beta-2 adrenergic receptor (Homo sapiens) (UniProt P07550); experiment: Adrenergic beta2 receptor (ADRB2) small molecule agonists, cell-based qHTS assay (AID 1963593);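 further: CHO cells stably overexpressing human ADRB2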
# Summary of the method: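 CHO cells stably over-expressing ADRB2 were plated overnight at 37C, then dosed with compounds plus a stimulation mix containing 100uM IBMX and 25uM Ro-20-1724 for 0.5hr at room temperature. cAMP was measured by HTRF competition, 1hr.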
# [17] = p53 small molecule agonists, cell-based qHTS assay with human liver microsomes (AID 1963577)
# Summary of the method: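 p53RE-bla reporter cells were pre-incubated 5 h at 37 C, then treated with compounds plus human liver microsomes (0.5 mg/mL final) and NADPH (0.5 mg/mL final) for 16 h at 37 C. Beta-lactamase activity was read by LiveBLAzer fluorescence after 2 h at room temperature.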
# [18] = p53 small molecule agonists, cell-based qHTS assay: qHTS cell viability counter screen (AID 1963581); further: nearly all actives have a fitted effect of over 45% in size; further: potency means the concentration at half of the fitted maximal effect
# Summary of the method: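 Following 5 h attachment, HCT-116 p53RE-bla cells took up compound for 16 h at 37 C; the reporter was read with B/G FRET substrate (2 h RT), and viability then via CellTiter-Glo ATP luminescence.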
# [19] = cAMP Responsive Elements (CRE) small molecule agonists, cell-based qHTS assay (AID 1963590)
# Summary of the method: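 A CRE-responsive beta-lactamase reporter in HEK 293T cells was used. Treatment ran 3 h at 37 C; detection used LiveBLAzer B/G FRET substrate for 2 h at room temperature.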
# [20] = cAMP Responsive Elements (CRE) small molecule antagonists, cell-based qHTS assay (AID 1963591; active means well fitted inhibition curve with a large enough effect in the signal ratio in the repeat runs, not every such curve was filed as active; the % refers to the signal ratio; further: potency means the concentration at half of the fitted maximal effect)
# Summary of the method: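 HEK293T cells carrying a CRE-driven beta-lactamase reporter receive compound and NKH477 (0.25 uM final) for 3 h. Fluorescence from LiveBLAzer B/G FRET substrate is read after 2 h at room temperature.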
# Chain of Muscarinic acetylcholine receptor M1 (Homo sapiens) (P11229 whole entry, looked up): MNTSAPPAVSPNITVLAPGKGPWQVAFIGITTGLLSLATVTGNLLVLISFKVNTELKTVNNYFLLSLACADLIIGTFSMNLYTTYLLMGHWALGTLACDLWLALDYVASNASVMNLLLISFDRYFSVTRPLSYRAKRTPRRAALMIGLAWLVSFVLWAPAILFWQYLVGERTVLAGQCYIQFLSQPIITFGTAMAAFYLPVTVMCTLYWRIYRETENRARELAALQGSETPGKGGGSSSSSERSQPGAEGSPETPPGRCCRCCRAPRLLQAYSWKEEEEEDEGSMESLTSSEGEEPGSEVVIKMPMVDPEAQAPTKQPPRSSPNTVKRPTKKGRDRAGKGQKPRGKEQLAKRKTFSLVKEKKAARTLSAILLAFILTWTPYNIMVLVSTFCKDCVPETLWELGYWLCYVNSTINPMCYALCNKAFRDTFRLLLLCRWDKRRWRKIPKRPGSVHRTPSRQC
# Chain of D(2) dopamine receptor (Homo sapiens) (P14416 whole entry, looked up): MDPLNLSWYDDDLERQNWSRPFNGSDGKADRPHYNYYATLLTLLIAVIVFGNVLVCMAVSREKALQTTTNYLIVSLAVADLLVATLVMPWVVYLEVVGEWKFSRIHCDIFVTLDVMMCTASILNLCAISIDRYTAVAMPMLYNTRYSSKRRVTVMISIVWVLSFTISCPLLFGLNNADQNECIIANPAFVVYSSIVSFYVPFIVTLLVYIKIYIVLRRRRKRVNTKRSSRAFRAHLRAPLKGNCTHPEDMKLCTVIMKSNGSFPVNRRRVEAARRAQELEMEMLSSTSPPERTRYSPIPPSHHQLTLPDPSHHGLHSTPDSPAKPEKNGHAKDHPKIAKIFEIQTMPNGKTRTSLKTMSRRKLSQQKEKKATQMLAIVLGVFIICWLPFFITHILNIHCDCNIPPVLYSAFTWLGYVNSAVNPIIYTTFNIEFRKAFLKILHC
# Chain of Beta-2 adrenergic receptor (Homo sapiens) (P07550 whole entry, looked up): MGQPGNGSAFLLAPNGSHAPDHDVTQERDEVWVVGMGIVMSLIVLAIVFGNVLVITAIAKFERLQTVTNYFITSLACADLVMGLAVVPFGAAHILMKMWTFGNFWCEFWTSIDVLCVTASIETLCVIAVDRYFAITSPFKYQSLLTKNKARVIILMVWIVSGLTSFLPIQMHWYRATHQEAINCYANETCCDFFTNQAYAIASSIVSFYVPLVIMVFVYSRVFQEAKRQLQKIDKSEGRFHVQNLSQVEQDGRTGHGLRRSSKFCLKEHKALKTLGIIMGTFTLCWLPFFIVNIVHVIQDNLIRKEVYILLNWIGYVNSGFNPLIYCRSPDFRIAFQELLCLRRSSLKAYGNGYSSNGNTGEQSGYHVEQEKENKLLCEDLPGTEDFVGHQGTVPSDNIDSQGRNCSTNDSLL
# Chain of Gonadotropin-releasing hormone receptor (Homo sapiens) (P30968 whole entry, looked up): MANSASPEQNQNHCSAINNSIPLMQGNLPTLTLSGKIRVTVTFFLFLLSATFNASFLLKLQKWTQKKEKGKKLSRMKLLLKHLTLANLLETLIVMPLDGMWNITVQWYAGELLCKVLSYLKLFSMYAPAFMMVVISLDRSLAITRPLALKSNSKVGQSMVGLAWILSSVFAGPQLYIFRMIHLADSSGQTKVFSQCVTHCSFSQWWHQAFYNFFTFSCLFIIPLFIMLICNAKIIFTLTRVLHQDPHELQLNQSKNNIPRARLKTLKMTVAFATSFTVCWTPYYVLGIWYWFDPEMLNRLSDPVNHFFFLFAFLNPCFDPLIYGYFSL
# Chain of KiSS-1 receptor (Homo sapiens) (Q969F8 whole entry, looked up): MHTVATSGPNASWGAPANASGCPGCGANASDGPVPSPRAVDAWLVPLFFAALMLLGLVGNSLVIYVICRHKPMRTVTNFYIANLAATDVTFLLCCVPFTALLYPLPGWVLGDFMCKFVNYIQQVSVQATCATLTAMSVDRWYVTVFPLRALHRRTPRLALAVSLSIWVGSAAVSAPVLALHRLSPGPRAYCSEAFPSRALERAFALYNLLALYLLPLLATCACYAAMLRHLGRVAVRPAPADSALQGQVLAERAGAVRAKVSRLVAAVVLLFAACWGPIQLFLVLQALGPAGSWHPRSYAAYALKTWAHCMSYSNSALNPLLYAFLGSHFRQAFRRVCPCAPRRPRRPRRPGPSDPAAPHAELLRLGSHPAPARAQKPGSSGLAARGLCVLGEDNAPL
# Chain of 5-hydroxytryptamine receptor 2A (Homo sapiens) (P28223 whole entry, looked up): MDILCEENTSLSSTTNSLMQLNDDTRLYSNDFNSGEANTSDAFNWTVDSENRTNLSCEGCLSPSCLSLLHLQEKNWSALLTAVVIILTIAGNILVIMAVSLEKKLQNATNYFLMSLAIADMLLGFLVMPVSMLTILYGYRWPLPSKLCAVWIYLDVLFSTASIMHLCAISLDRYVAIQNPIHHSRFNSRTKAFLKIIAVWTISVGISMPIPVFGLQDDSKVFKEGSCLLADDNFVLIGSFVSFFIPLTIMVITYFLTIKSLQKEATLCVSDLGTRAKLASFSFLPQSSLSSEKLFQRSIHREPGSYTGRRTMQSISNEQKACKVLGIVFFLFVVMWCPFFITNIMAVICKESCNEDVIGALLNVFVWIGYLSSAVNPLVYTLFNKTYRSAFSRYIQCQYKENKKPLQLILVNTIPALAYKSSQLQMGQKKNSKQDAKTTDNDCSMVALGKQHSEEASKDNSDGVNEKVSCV
SMILES,Potency [1],Potency [2],Potency [3],Potency [4],Potency [5],Potency [6],Potency [7],Potency [8],Potency [9],Potency [10],Potency [11],Potency [12],Potency [13],Potency [14],Potency [15],Potency [16],Potency [17],Potency [18],Potency [19],Potency [20]
CCCCCCC(C)OC(=O)COc1nc(F)c(Cl)c(N)c1Cl (stereo not given),inactive,inactive,inactive,inactive,inactive,inactive,inactive,inactive,inactive,inactive,inactive,inactive,inactive,inactive,inactive,,,,,
C=CC(=O)OCC1CC2CC1C1CCC(COC(=O)C=C)C21 (stereo not given),24.3 µM (active),inactive,inactive,inactive,inactive,40.8 µM (active),inactive,,,inactive,,inactive,inactive,inactive,inactive,inactive,,,,
Nc1cccc2c(N)cccc12,13.7 µM (active),inactive,inactive,inactive,,,inactive,,,,inactive,inactive,,,,,inactive,0.646 µM (active),inactive,
COc1ccc(S(=O)(=O)N2C(=O)[C@@](c3ccccc3OC)(N3C[C@H](O)C[C@H]3C(=O)N(C)C)c3cc(Cl)ccc32)c(OC)c1,inactive,inactive,inactive,inactive,inactive,,inactive,,inactive,inactive,inactive,inactive,inactive,,inactive,,,inactive,,
C=C1CC[C@H](O)CC1=C/C=C1\CCC[C@]2(C)[C@@H]([C@H](C)/C=C/[C@H](C)C(C)C)CC[C@@H]12,21.5 µM (active) and 61.1 µM (active),inactive,inactive,inactive,,inactive,inactive,,,,,,inactive,inactive,inactive,inactive,inactive,,,
CCCCCC[C@@H](O)C/C=C\CCCCCCCC(=O)O,inactive,inactive,inactive,inactive,inactive,inactive,inactive,inactive,inactive,,inactive,inactive,inactive,inactive,,inactive,,inactive,,inactive
CCCCCCCC/C=C/CCCCCCCC1=NCCN1CCO,inactive,inactive,inactive,inactive,inactive,inactive,inactive,inactive,,inactive,,inactive,inactive,inactive,inactive,,,inactive,inactive,
CC1=Nc2ccccc2C1(C)C,43.3 µM (active),inactive,inactive,inactive,,inactive,inactive,,inactive,inactive,inactive,inactive,inactive,inactive,inactive,inactive,inactive,,,
CCCC(=O)OC[C@@H](OC(=O)CCC)[C@@H](OC(=O)CCC)[C@H](Cn1c2nc(=O)[nH]c(=O)c-2nc2cc(C)c(C)cc21)OC(=O)CCC,inactive,7.56 µM (active),16.9 µM (active),15.1 µM (active),,inactive,,,inactive,23.9 µM (active),inactive,19 µM (active),inactive,inactive,inactive,,inactive,inactive,,
CC(=O)c1ccc2c(c1)N(CCCN1CCC(CCO)CC1)c1ccccc1S2,inactive,inactive,inactive,inactive,,inactive,inactive,inactive,0.326 µM (active),inactive,,inactive,,inactive,0.0168 µM (active),,inactive,inactive,,inactive
CO/N=C(/C(=O)N[C@@H]1C(=O)N2C(C(=O)OCOC(=O)C(C)(C)C)=C(C)CS[C@H]12)c1csc(N)n1,inactive,inactive,inactive,inactive,inactive,inactive,inactive,,inactive,inactive,inactive,inactive,inactive,inactive,inactive,,,inactive,,
CCN(CC)CCNc1ccc(CO)c2sc3ccccc3c(=O)c12,11.9 µM (active),inactive,inactive,inactive,inactive,inactive,inactive,,inactive,,,inactive,16.8 µM (active),,inactive,,,,inactive,26.6 µM (active)
CCc1cc(Cc2cc(CC)c(N)c(CC)c2)cc(CC)c1N,inactive,inactive,inactive,inactive,inactive,40.8 µM (active),,,inactive,inactive,inactive,inactive,,,54.5 µM (active),,,,inactive,
C[C@@H](O)C(=O)O,inactive,inactive,inactive,inactive,inactive,inactive,inactive,,,,,,,,inactive,,,inactive,inactive,inactive
CC[C@H]1O[C@]2(CC[C@@H]1C)C[C@@H]1C[C@@H](C/C=C(\C)C[C@@H](C)/C=C/C=C3\CO[C@@H]4[C@H](O)C(C)=C[C@@H](C(=O)O1)[C@]34O)O2,inactive,inactive,inactive,inactive,inactive,inactive,inactive,,inactive,inactive,inactive,inactive,inactive,inactive,48.1 µM (active),,,inactive,,
CC(=O)NC1(c2cccc(F)c2)CCN(CC[C@@]2(c3ccc(Cl)c(Cl)c3)CN(c3ccccc3)C(=O)CO2)CC1,inactive,inactive,inactive,inactive,inactive,,inactive,inactive,,inactive,inactive,inactive,,inactive,inactive,,,36.5 µM (active),,
CCOC(=O)COc1ccc2c(C)c(CCN(CC)CC)c(=O)oc2c1Cl,inactive,inactive,inactive,inactive,inactive,inactive,inactive,inactive,inactive,inactive,,inactive,inactive,inactive,inactive,,,,,

# — PubChem BioAssay (Tox21)
